Measured values from the supplement of paper PMC3334620.
In all, about 33,000 sequences were measured (“E-score (-0.5 to 0.5)”: median about -0.035, highest 2% from about 0.35 on). Many of the other results were omitted from the sample, so the highest values are more common in it than they were.

The sequences below were run against T1, Pdr3 (UniProt P33200) (assay: PBM E-score (8-mer binding enrichment) (E-score (-0.5 to 0.5)); higher = stronger / more preferred TF binding). Conditions: protein concentration: 200 nM; construct: GST-full length.
T1 sequence: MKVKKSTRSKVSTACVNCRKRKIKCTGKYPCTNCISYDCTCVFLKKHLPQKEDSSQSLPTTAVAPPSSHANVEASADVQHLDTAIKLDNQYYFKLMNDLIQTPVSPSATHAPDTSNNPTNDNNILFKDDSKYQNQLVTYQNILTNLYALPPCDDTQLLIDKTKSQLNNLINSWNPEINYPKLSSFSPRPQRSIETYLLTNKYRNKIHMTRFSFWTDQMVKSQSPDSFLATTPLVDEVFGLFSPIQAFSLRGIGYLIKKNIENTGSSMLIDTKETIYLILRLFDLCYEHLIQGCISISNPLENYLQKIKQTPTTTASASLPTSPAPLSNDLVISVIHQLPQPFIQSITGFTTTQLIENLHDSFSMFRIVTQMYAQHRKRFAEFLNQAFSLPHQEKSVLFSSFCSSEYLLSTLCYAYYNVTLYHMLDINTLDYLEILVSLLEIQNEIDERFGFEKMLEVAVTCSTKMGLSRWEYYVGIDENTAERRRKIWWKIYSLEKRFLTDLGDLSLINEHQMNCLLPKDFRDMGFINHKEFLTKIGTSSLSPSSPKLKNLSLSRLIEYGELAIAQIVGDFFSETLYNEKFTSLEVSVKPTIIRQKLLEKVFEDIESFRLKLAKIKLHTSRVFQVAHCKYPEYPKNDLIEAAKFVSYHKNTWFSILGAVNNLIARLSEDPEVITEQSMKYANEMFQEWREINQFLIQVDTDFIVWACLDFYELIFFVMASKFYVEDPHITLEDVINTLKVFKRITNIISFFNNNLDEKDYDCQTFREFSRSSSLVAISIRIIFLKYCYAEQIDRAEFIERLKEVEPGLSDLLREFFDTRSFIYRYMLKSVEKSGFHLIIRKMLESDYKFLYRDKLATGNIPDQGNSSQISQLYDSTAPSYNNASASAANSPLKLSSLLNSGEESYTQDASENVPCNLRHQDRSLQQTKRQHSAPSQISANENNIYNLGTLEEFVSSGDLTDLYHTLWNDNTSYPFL
Procedure: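 Universal 'all 10-mer' protein binding microarrays (Agilent AMADID 015681) probed with GST-tagged S. cerevisiae TFs (full-length or DBD) made by in vitro transcription/translation (PURExpress), about 100-200 nM. Bound TF was detected with fluorescent anti-GST. Each ungapped 8-mer (which stands for itself and its reverse complement) is scored by the PBM enrichment score (E-score), a modified Wilcoxon-Mann-Whitney statistic from -0.5 to +0.5, computed with the Universal PBM Analysis Suite. Scale: above 0.35 generally sequence-specific binding.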

| Sequence | PBM E-score |
| --- | --- |
| TATCCCGA | 0.305 |
| GCTCGGAA | 0.413 |
| CGGAGCGA | 0.378 |
| AATTCCCA | -0.171 |
| ATTCCAGA | 0.0594 |
| ACGATCCA | -0.0267 |
| GTCCCGTA | 0.159 |
| CACCGGGA | 0.272 |
| ATCCGTTG | 0.376 |
| AGCCGGTG | 0.187 |
| CTCAGAAC | -0.135 |
| GACGGACC | 0.33 |
| CTGCCGGA | 0.32 |
| ACTTGGTG | -0.141 |
| CCCGCGCC | 0.265 |
| AGACGGAG | 0.216 |
| TTACGAAA | -0.0461 |
| ACACGGAG | 0.284 |
| AAGATGAC | -0.202 |
| AGTGACTA | -0.132 |
| AACCTTTG | -0.165 |
| AGCGGTAA | 0.045 |
| GGGGAAAC | 0.206 |

| Sequence | PBM E-score |
| --- | --- |
| AGGTTCCG | 0.478 |
| ATCCGGGG | 0.389 |
| CGATAGGC | -0.216 |
| GCCGGGAA | 0.304 |
| ACTATCAC | -0.18 |
| AGCAATGA | -0.0334 |
| ACGAGATC | 0.00781 |
| CGGATACC | 0.31 |
| ACCCAGAG | -0.132 |
| CGTGAGGA | -0.063 |
| CGGCATTA | 0.357 |
| CCCAGATC | -0.145 |
| AGAAGCCG | 0.213 |
| CTGTTCTC | -0.0802 |
| ACGTACGA | -0.133 |
| GAGCGTCC | -0.174 |
| CAGCCGGG | 0.229 |
| GAGTACTC | 0.0872 |
| CATTCCAC | 0.0732 |
| CCGGACCC | 0.379 |
| CTCTTTCA | -0.137 |
| CACGCGGA | 0.38 |
| GGTCGGAA | 0.4 |

| Sequence | PBM E-score |
| --- | --- |
| CAAAAACC | 0.0333 |
| TATCCGGA | 0.446 |
| CACCCAAG | -0.071 |
| GACCCGAC | 0.21 |
| CGCAATGC | -0.0405 |
| GGGATCAC | -0.0461 |
| CTTCCGGA | 0.451 |
| GCGGGCAC | 0.216 |
| CCCGGGGA | 0.414 |
| GTTTCTCA | -0.134 |
| CCGATTCG | 0.25 |
| CGTGTTCC | 0.383 |
| GTTTTAGA | -0.0726 |
| ATAGCTAC | -0.0621 |
| AAGCTATT | -0.112 |
| TATACGGA | 0.221 |
| AGGTTAGA | -0.00179 |
| CGCCCGAA | 0.117 |
| CCATGGAA | 0.156 |
| AATCATGT | -0.0895 |
| CCTCGAAA | -0.114 |
| GAAACGGC | 0.202 |
| ATATACCC | 0.102 |

| Sequence | PBM E-score |
| --- | --- |
| ATCCGTGG | 0.428 |
| CGCCGACC | 0.135 |
| GTGGGAAC | -0.0738 |
| CGAGGTAA | 0.0804 |
| ACGGACTC | 0.205 |
| TACCGGTA | 0.103 |
| CCTATCCC | 0.188 |
| ACTCCGCC | 0.343 |
| CAGACGAA | 0.199 |
| GATACGAA | 0.033 |
| ACGATCCG | 0.368 |
| ATACGAAA | 0.182 |
| CCGGGTCC | 0.365 |
| ACGTTCCA | 0.0623 |
| AACGGATC | 0.367 |
| ATGAATAC | -0.0134 |
| GGAACTCC | 0.366 |
| TCGACCGA | 0.0776 |
| AATCCCCG | 0.296 |
| CGGCCGGC | 0.371 |
| ACGCTCCG | 0.315 |
| AAGAGCCC | -0.00683 |
| ATGACGGA | 0.362 |

| Sequence | PBM E-score |
| --- | --- |
| CTAACGAA | -0.0337 |
| GCGCGGTA | 0.28 |
| AATATTAA | 0.244 |
| ATCCGCCA | 0.185 |
| CGTGCTTA | 0.0586 |
| TCCCGTAA | 0.0877 |
| ATCCTTGG | -0.0819 |
| GACCGGCA | 0.0622 |
| CTCATTCA | -0.0959 |
| AGAGGAAC | -0.066 |
| CACAGAAA | 0.0151 |
| ACTCGGAT | 0.256 |
| AGCTCCGA | 0.239 |
| CGTTCGGA | 0.414 |
| AGGAAGTC | -0.162 |
| CACGGAAG | 0.386 |
| CCGGAAGA | 0.403 |
| CGCTTAAC | 0.0421 |
| ATTCCGGC | 0.448 |
| GCGCGGAA | 0.464 |
| CGCACAAA | 0.0204 |
